Measurements reported in PubChem BioAssay.
Active and inactive are the calls of the source. Unless noted, the rule behind the calls is not given here.

What was measured:
[1] = test system: XIP peptide (Xip251-270) binding; assay: small-molecule binders of XIP peptide, primary screen, biochemical, small-molecule microarray, fluorescence 635/667 nm, 0.1 µg/mL protein (AID 1182); settings: fluorescent protein binding, 635 nm, higher = more signal, called active from +8 up or from −8 down
[2] = test system: XIP peptide (Xip251-270); assay: small-molecule binders of XIP peptide, primary screen, biochemical, small-molecule microarray, fluorescence 635/667 nm, 0.5 µg/mL protein (AID 1183); settings: small-molecule microarray binding, fluorescence 635 nm; higher = more signal
[3] = Plasmodium falciparum growth inhibition, primary screen, strain 3D7, DAPI fluorescence, 100 nL (AID 1184);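 note: parasites grown inside human red blood cells in medium with human serum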; settings: P. falciparum 3D7 growth, 3 d, higher = more signal
[4] = molecular target: Homeobox protein Hox-A13 (Mus musculus) (UniProt Q62424); assay: inhibitors of HoxA13-DNA binding, primary screen, biochemical, fluorescence polarization, labeled oligonucleotide (AID 1185); settings: 15 min, higher = more signal, called active from +8 up or from −8 down
[5] = inhibitors of hydroxyurea-induced Chk1 phosphorylation, primary screen, imaging, HeLa, phospho-Chk1 antibody, percent positive cells (AID 1186); settings: hydroxyurea-induced phospho-Chk1 immunofluorescence imaging, higher = more signal
[6] = inhibitors of hydroxyurea-induced Chk1 phosphorylation, primary screen, imaging, HeLa, phospho-Chk1 nuclear intensity (AID 1187); settings: hydroxyurea-induced phospho-Chk1 immunofluorescence imaging, higher = more signal

Chain of Homeobox protein Hox-A13 (Mus musculus) (Q62424 whole entry, looked up): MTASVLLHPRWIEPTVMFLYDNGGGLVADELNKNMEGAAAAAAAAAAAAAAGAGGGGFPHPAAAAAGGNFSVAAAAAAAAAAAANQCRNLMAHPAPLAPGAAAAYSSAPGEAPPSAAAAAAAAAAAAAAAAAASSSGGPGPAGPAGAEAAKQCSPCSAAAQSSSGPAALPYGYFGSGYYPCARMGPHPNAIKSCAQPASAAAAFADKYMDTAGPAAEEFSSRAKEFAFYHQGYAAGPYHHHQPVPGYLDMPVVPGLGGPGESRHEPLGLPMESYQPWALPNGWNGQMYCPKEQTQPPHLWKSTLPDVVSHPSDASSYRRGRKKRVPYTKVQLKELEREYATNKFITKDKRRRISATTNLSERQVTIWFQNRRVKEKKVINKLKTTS

Structure (SMILES)	composite z-score [1]	composite z-score [2]	z-score [3]	z-score [4]	z-score [5]	z-score [6]
COc1cc2c(cc1O)C=[N+](Cc1cccc(OC(F)(F)F)c1)CC2	-0.103 (inactive)	0.0686	-1.94	-3.45 (inactive)	-0.0564 (inactive)	-0.707 (inactive)
COCCOC(=O)N1C(=O)[C@@]2(c3cc(C#CC4=CCCCC4)ccc31)[C@H](C(=O)Nc1nc3ccccc3s1)[C@H]1C(=O)O[C@H](c3ccccc3)[C@H](c3ccccc3)N1[C@@H]2c1ccc(OCCO)cc1	-0.555 (inactive)	0.467	-1.52	3.78 (inactive)	-0.0093 (inactive)	0.303 (inactive)
COC(=O)c1c(CC[C@@H](CO)NC(=O)N[C@@H](C)Cn2cc(C3(O)CCCCC3)nn2)oc(C(C)=O)c1C(=O)OC	0.946 (inactive)	0.836	-2.45	-3.05 (inactive)	0.0032 (inactive)	0.715 (inactive)
O=C1NC(=O)C2C1C=CC(C(O)Cc1ccccc1)N2Nc1ccc(Cl)cc1Cl (stereo not drawn)	0.0966 (inactive)	-0.474	0.17	-5.64 (inactive)	0.985 (inactive)	1.09 (inactive)
COc1ccc([C@H]2C[C@H]3C(Br)=C[C@@H]2C(=O)[C@]32CO2)cc1	-0.244 (inactive)	-0.22	-0.518	-0.444 (inactive)	0.0297 (inactive)	-0.237 (inactive)
O=C1O[C@H](c2ccccc2)[C@H](c2ccccc2)N2[C@H]1[C@@H](C(=O)Nc1nc3ccccc3s1)[C@]1(C(=O)Nc3ccc(C#CC4(O)CCCCCC4)cc31)[C@H]2c1ccc(OCCO)cc1	2.25 (inactive)	0.663	-1.8	-0.979 (inactive)	0.341 (inactive)	0.346 (inactive)
CCOC(=O)[C@H]1CC=C2CC1C(=O)N1CCC[C@@H]1[C@@H]2O[Si](C)(C)C(C)(C)C (stereo partly drawn)	-0.473 (inactive)	-0.216	-0.575	-5.97 (inactive)	-0.696 (inactive)	-0.559 (inactive)
CC(CO)N1C(=O)[C@@H]2C3C(=O)OCCC/C=C\[C@H]3OC23C=CCN(c2ccc4ccccc4c2)C(=O)[C@@H]13 (stereo partly drawn)	0.372 (inactive)	0.0016	0.252	-3.77 (inactive)	-0.663 (inactive)	-0.182 (inactive)
CC1(C)[C@@H]2CC(C(O)C3C=CC4C(=O)N(c5ccccc5)C(=O)C4N3Nc3ccccc3)=C[C@H]1C2 (stereo partly drawn)	0.386 (inactive)	0.576	-0.0796	-3.65 (inactive)	-0.583 (inactive)	-0.715 (inactive)
C#CCNC(=O)[C@H](Cc1ccccc1)NC(=O)CCC(=O)O	0.234 (inactive)	-1.75	-0.213	-0.118 (inactive)	-0.482 (inactive)	-0.815 (inactive)
COCCOC(=O)N1C(=O)[C@@]2(c3cc(C#CCNC(N)=O)ccc31)[C@H](C(=O)NC[C@H](O)c1ccccc1)[C@H]1C(=O)O[C@H](c3ccccc3)[C@H](c3ccccc3)N1[C@@H]2c1ccccc1OCCO	0.0808 (inactive)	0.689	-0.411	-1.65 (inactive)	0.0441 (inactive)	0.0861 (inactive)
C=CCN(Cc1ccccc1)C(=O)C(c1cccs1)N(CCOCCO)C(=O)/C=C\C(=O)O (stereo not drawn)	-0.467 (inactive)	-0.573	-0.205	-1.25 (inactive)	-1.41 (inactive)	-0.806 (inactive)
O=C1c2ccccc2[C@@]2(Cc3ccccc3N(CCN3CCOCC3)C2=O)[C@H](c2ccc(CO)cc2)N1Cc1ccccc1	-0.178 (inactive)	0.206	-0.119	-0.421 (inactive)	-0.305 (inactive)	-0.0278 (inactive)
O=C1C2C=CC(C(O)C(c3ccccc3)c3ccccc3)N(n3cnnc3)C2C(=O)N1Cc1ccccc1 (stereo not drawn)	0.23 (inactive)	0.664	-0.528	-3.79 (inactive)	0.414 (inactive)	-0.402 (inactive)
COc1ccc(C(=O)O[C@H]2CC[C@]3(C)C4=C(CCC3C2(C)C)[C@]2(C)CC[C@H]([C@H](C)CCCC(C)C)[C@@]2(C)CC4)cc1 (stereo partly drawn)	-0.674 (inactive)	0.0738	0.148	-1.08 (inactive)	-0.975 (inactive)	-1.15 (inactive)
COc1ccc(C(=O)Nc2ccc(CN3C(=O)[C@@]4(O[C@@H](CCO)[C@H]([Si](C)(C)c5ccc(OC)cc5)[C@H]4C)c4ccccc43)cc2)cc1	0.264 (inactive)	0.758	-2.74	-1.17 (inactive)	-0.0822 (inactive)	-0.0421 (inactive)
CN1C(=O)C2C=CC(C(O)Cc3ccccc3)N(Nc3ccccc3)C2C1=O (stereo not drawn)	-0.0041 (inactive)	0.508	0.538	-4.51 (inactive)	-0.444 (inactive)	-0.889 (inactive)

Structure (SMILES)	composite z-score [1]	composite z-score [2]	z-score [3]	z-score [4]	z-score [5]	z-score [6]
C=CCOC(=O)[C@H]1[C@@H]2C(=O)O[C@@H](c3ccccc3)[C@@H](c3ccccc3)N2[C@@H](c2ccc(OCCOC(=O)[C@@H]3C[C@@H]4C(=O)N5CCC[C@H]5C(=O)N4[C@@H]3c3cccc(OCCO)c3)cc2)[C@]12C(=O)Nc1ccccc12	1.48 (inactive)	0.846	-1.71	-0.113 (inactive)	-0.934 (inactive)	-0.0548 (inactive)
C=CCN1C(=O)[C@@]2(O[C@@H](CCO)[C@H]([Si](C)(C)c3ccc(OC)cc3)[C@H]2C)c2cc(NC(=O)c3ccc(OC)cc3)ccc21	0.574 (inactive)	0.208	-2.77	-4.58 (inactive)	-0.176 (inactive)	0.416 (inactive)
COCCOC(=O)N1C(=O)[C@@]2(c3cc(C#CCCO)ccc31)[C@H](c1ccc(OCCO)cc1)N1[C@H](c3ccccc3)[C@H](c3ccccc3)OC(=O)[C@H]1[C@@H]2C(=O)N1CCN(c2ncccn2)CC1	-0.112 (inactive)	0.676	-1.98	0.671 (inactive)	0.159 (inactive)	-0.0774 (inactive)
COCCCN1C(=O)[C@@]2(Cc3ccccc31)c1ccccc1C(=O)N(Cc1ccccc1C(F)(F)F)[C@H]2c1ccc(CO)cc1	-0.219 (inactive)	0.55	-0.698	-0.825 (inactive)	0.25 (inactive)	0.49 (inactive)
CN1C(=O)[C@]2(Cc3ccccc3)N=C(c3ccc(OCCCO)cc3)O[C@@H]2c2ccccc21	0.97 (inactive)	0.818	-2.3	-4.54 (inactive)	-0.276 (inactive)	0.0593 (inactive)
CC(C)C[C@@H]1NC(=O)[C@H]2C[C@@H](C(=O)NCCCCCCN(C)C)[C@@H](c3ccc(O)cc3)N2C1=O	1.2 (inactive)	0.876	1.26	-1.57 (inactive)	0.731 (inactive)	0.387 (inactive)
CCCC[C@@H]1C[C@H]1[C@@H](NC(=O)c1ccco1)c1ccc(C(=O)OC)cc1	-0.687 (inactive)	-0.16	-0.941	0.198 (inactive)	0.29 (inactive)	0.0944 (inactive)
CC(C)(C)OC(=O)CC[C@@]1(C(=O)NCCN2CCOCC2)N=C(c2ccc(OCCCO)cc2)O[C@@H]1c1ccccc1N=[N+]=[N-]	0.171 (inactive)	0.401	-1.85	-3.61 (inactive)	0.17 (inactive)	0.297 (inactive)
CN(C)C(=O)[C@@]1(Cc2ccccc2CN=[N+]=[N-])N=C(c2ccc(OCCCO)cc2)O[C@H]1c1ccccc1	1.79 (inactive)	0.817	-2.27	-5.09 (inactive)	-0.631 (inactive)	-0.679 (inactive)
Cc1ccc(S[C@]2(C(=O)NCCN3CCOCC3)CC(=O)N(Cc3ccccc3)[C@@H]2c2ccc(CO)cc2I)cc1	0.302 (inactive)	0.0473	-1.44	-1.69 (inactive)	-0.0659 (inactive)	0.184 (inactive)
COC(=O)[C@@]1(Cc2ccc(F)cc2)[C@@H]2[C@@H](CC(=O)[C@H]2CC(=O)C(=O)N(C)C)CN1C(=O)c1ccccc1	0.502 (inactive)	0.588	-1.11	-3.94 (inactive)	0.0598 (inactive)	0.186 (inactive)
CCCC=C(CCC)[C@@H](NS(=O)(=O)c1cccs1)c1ccc(C(=O)OC)cc1	0.219 (inactive)	0.507	-0.677	-3.19 (inactive)	-0.284 (inactive)	0.0089 (inactive)
CCCCCCC#C[Si](O[C@H](c1ccccc1)c1cn([C@H](CO)Cc2ccccc2)nn1)(C(C)C)C(C)C	0.207 (inactive)	0.0718	0.221	-1.34 (inactive)	-0.653 (inactive)	-0.496 (inactive)
C=CCNC(=O)[C@H]1[C@@H]2C(=O)O[C@@H](c3ccccc3)[C@@H](c3ccccc3)N2[C@@H](c2ccc(OCCO)cc2)[C@]12C(=O)Nc1ccc(C#CC3=CCCCC3)cc12	0.116 (inactive)	0.731	-1.19	3.25 (inactive)	0.151 (inactive)	0.359 (inactive)
C=CC[C@@]1(C(N)=O)N=C(c2ccc(OCCCO)cc2)O[C@@H]1c1ccccc1CN=[N+]=[N-]	1.06 (inactive)	0.843	-1.7	-3.93 (inactive)	0.586 (inactive)	1.16 (inactive)
CC(C)(C)OC(=O)CC[C@]1(C(=O)O)N=C(c2ccc(OCCCO)cc2)O[C@H]1c1ccccc1N=[N+]=[N-]	1.25 (inactive)	0.907	-0.164	-5.39 (inactive)	0.0751 (inactive)	-0.136 (inactive)
